Measured values taken from PubChem BioAssay (NCATS).
Inconclusive results are not listed. A number with no mark means an inactive call.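 The calls were made as follows, unless noted: active = dose-dependent loss of cell ATP signal giving a full or clear fitted curve, ranked by lower potency value; inconclusive = weak partial curve or response only at the top dose; inactive = no loss of viability signal.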

Experiment: Cell Viability - BJ (AID 421; calls by dose curve;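 also: cells exposed to compound for 40 hours at 37 °C before readout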)
Details: BJ fibroblast viability, qHTS
Procedure, shortened: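 Cytotoxicity in human BJ foreskin fibroblasts is scored as loss of cellular ATP after a 40-hour exposure, measured by luciferase luminescence. Controls are DMSO and 100 uM tamoxifen.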
Potency is read from the fitted curve at half-maximal effect.

SMILES	Potency [µM]
C/C(C=O)=C/c1ccccc1	> 92
CCCCCCCCCCCCC1CO1 (stereo unspecified)	> 92
CC(=O)OC(C)=O	> 92
CC(C)c1ccccc1	> 92
COC(=O)c1ccccc1	> 92
C/C=C1\CC2C=CC1C2 (stereo unspecified)	> 92
C=C(C)C(=O)OCC(C)O (stereo unspecified)	> 92
NC(=O)c1ccccc1[N+](=O)[O-]	> 92
CC(CCl)OC(C)CCl (stereo unspecified)	> 92
Cc1cccc([N+](=O)[O-])c1C(=O)O	> 92
c1ccc(Oc2ccccc2)cc1	> 92
CN(C)CCCCl	> 92

Experiment: Cell Viability - Jurkat (AID 426);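 also: cells exposed to compound for 40 hours at 37 °C before ATP read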
Details: qHTS
Procedure, shortened: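 Cytotoxicity was scored as loss of cellular ATP, measured by luciferase-based luminescence, in Jurkat clone E6-1 cells after 40 h compound treatment; tamoxifen and doxorubicin served as positive controls.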

SMILES	Potency [µM]
Oc1c(Cl)ccc(Cl)c1Cl	> 92
CCCCCO	> 92
CCCCCCC(=O)O	> 92
CCCCCCCCC/C=C/CC1CC(=O)OC1=O (stereo unspecified)	> 92
c1ccc(Nc2ccccc2)cc1	> 92
O=[N+]([O-])c1ccc(Cl)cc1Cl	> 92
CCc1ccccc1	> 92
FC(F)(F)c1cccc(Cl)c1	> 92
FB(F)F	> 92
C=C(C)C(=O)OC	> 92
O=C(O)CN(CC(=O)O)CC(=O)O	> 92
CC=O	> 92
Cc1ccc(Cl)cc1	> 92
C=Cc1ccc(C=C)cc1	> 92
CC(O)CC(C)O (stereo unspecified)	> 92
O=C(Cl)c1c(Cl)cccc1Cl	> 92
O=C(O)c1cccc([N+](=O)[O-])c1	> 92
Clc1cc(Cl)cc(Cl)c1	> 92
NC(N)=S	> 92
CC(C)(O)CCC(C)(C)O	> 92

SMILES	Potency [µM]
OC(CCl)CCl	> 92
CCC(O)C(C)(C)C (stereo unspecified)	> 92
CNC(=O)c1ccccc1	> 92
CCNc1ccccc1	> 92
c1ccsc1	> 92
O=C(Cl)c1ccccc1[N+](=O)[O-]	> 92
Cc1ccc2cccnc2c1	> 92
C/C(C=O)=C/c1ccccc1	> 92
CCCCCCCCCCCCC1CO1 (stereo unspecified)	> 92
CC(=O)OC(C)=O	> 92
CC(C)c1ccccc1	> 92
COC(=O)c1ccccc1	> 92
C/C=C1\CC2C=CC1C2 (stereo unspecified)	> 92
C=C(C)C(=O)OCC(C)O (stereo unspecified)	> 92
NC(=O)c1ccccc1[N+](=O)[O-]	> 92
CC(CCl)OC(C)CCl (stereo unspecified)	> 92
Cc1cccc([N+](=O)[O-])c1C(=O)O	> 92
c1ccc(Oc2ccccc2)cc1	> 92
CN(C)CCCCl	> 92
